In PubChem BioAssay (NCATS) one finds Potency data, which are given here for 34 compounds.

Records with an inconclusive call do not appear. Entries that show only a call come without a potency. The source made the active and inactive calls. The call rests on the fitted dose curve; in most records, active means well fitted activation curve with a large enough effect; inconclusive means small, poorly fitted or top-dose-only effect; inactive means no such curve, though single readings can be large or run the other way.
Potency means the concentration at half of the fitted maximal effect.

The target in this test is Arylsulfatase A (Homo sapiens) (UniProt P15289). The experiment in a line: qHTS screen for enhancers of Arylsulfatase A (ASA1): LOPAC Validation Assay (AID 720538). The conditions noted are these: ASA enzyme activity, LOPAC qHTS enhancer assay; series mostly up to 57.5 µM. From the text: Lysosomal storage diseases (LSDs) are caused by genetic mutations in genes encoding proteins important for normal lysosomal function. In affected patients, symptoms are usually not manifested unless the mutations result in more than 90% reduction of enzymatic activity of a specific lysosomal enzyme. […] Small molecules could function as enzyme enhancement agents by binding to and stabilizing mutant misfolded proteins in the endoplasmic reticulum (ER), allowing them to evade the ER associated degradation (ERAD), and eventually reach the lysosome. Moreover, small molecules is hypothesized to be able to enhance the residual activity of deficient lysosomal enzyme by either interacting directly with the mutant enzyme or indirectly by acting in different cellular pathways; resulting to increased levels of the mutant and partially functional protein in the lysosomal compartment.
Chain of Arylsulfatase A (Homo sapiens) (P15289 whole entry, looked up): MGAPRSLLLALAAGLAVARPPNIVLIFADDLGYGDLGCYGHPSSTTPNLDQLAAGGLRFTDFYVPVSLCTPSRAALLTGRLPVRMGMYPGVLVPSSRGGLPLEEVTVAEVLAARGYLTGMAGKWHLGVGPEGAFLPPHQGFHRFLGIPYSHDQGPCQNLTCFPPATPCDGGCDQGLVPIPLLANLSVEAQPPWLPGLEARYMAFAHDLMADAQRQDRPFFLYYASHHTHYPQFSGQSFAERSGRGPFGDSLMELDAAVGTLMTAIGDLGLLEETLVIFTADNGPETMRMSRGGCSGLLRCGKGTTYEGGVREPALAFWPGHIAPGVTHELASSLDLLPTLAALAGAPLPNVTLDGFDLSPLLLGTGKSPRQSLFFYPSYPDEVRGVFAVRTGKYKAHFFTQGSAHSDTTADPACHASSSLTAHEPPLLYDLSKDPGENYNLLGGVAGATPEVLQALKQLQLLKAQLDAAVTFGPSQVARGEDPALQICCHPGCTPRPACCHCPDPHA
A cell based assay in 1536 well plate format was developed to evaluate activity of the lysosomal sulfatase ASA1 enzyme. ASA1 is deficient in metachromatic leukodystrophy (MLD), an LSD characterized by progressive neurodegeneration for which specific treatment is not available. Compounds that are active may therefore have some therapeutic application for this disease. This assay was used to validate the ASA1 qHTS using the Sigma LOPAC library. In this assay increase in signal = enhanced ASA1 activity. Activation is the desired outcome for this assay.
NIH Chemical Genomics Center [NCGC]
NIH Molecular Libraries Probe Centers Network [MLPCN]
Assay Submitter (PI): Gustavo Maegawa, Johns Hopkins University School of Medicine
[2] Gieselmann V, et al. Acta Paediatr Suppl. 2008; 97: 15-21
Four microliter (~8,000 cells/well) of SV40-transformed skin fibroblasts from an MLD patient (ASA-I179S) were seeded into a 1,536 solid white plate. Cells were left to adhere for 6 hrs, followed by addition of 23 nL of compounds. Cells were incubated with compounds for 48h at 37 degree C and 5% CO2. Four microliter of 1 mM pNCS substrate/lysis buffer (0.5mM pNCS final concentration) was added and incubated for 14h at room temperature. To stop the reaction, […] of 5 N of NaOH (1N NaOH final concentration) was then added and fluorescence was measured using the ViewLux plate reader (Ex=525 nm; Em=598 nm).
Consider `CC(=O)[C@H]1CC[C@H]2[C@@H]3CC[C@H]4C[C@H](O)CC[C@]4(C)[C@H]3C(=O)C[C@]12C`, for which the Potency entry is “inactive”. With `CCCN1CCC[C@@H]2Cc3[nH]ncc3C[C@H]21` the entry was “inactive”; with `COc1ccc(Cc2nccc3cc(OC)c(OC)cc23)cc1OC`, “inactive”; with `NCC(CC(=O)O)c1ccc(Cl)cc1` (centres undefined), “inactive”.

Regarding `CNCC(O)c1ccc(O)cc1` (centres undefined), the Potency result was “inactive”.

As for `CN1C[C@H](CNC(=O)OCc2ccccc2)C[C@@H]2c3cccc4c3c(cn4C)C[C@H]21`, the Potency entry is “inactive”. Under `CCCC(C)(COC(N)=O)COC(=O)NC(C)C` (centres undefined) stands “inactive”. In the case of `O=C1NCN(c2ccccc2)C12CCN(CC1COc3ccccc3O1)CC2` (centres undefined), the Potency is 3.01 µM (active). Turning to `CC[C@@H](CO)NC(=O)[C@@H]1C=C2c3cccc4c3c(cn4C)C[C@H]2N(C)C1`, the Potency entry is “inactive”.

Take `CC(C)=CCOc1c2occc2cc2ccc(=O)oc12`: the Potency entry is “inactive”. In the case of `C[C@]12CC[C@@H]3c4ccc(O)cc4C[C@@H](CCCCCCCCCS(=O)CCCC(F)(F)C(F)(F)F)[C@H]3[C@@H]1CC[C@@H]2O` (some centres undefined), the Potency entry was “inactive”. For `Nc1ccncc1`, the Potency result was “inactive”. Regarding `c1ccc2c(c1)OCC(C1=NCCN1)O2` (centres undefined), the Potency entry was “inactive”. Under `CCCN1CCC[C@@H]2Cc3nc(N)ncc3C[C@H]21` stands “inactive”; under `NCC(O)c1ccc(O)cc1` (centres undefined), “inactive”. Under `CCC1(C2=NCCN2)Cc2ccccc2O1` (centres undefined) stands “inactive”; under `NN=C(N)N`, “inactive”; under `O=NN(CCCl)C(=O)NCCCl`, “inactive”.

Regarding `Cc1cccc(C)c1NC(=O)CN1CCCC1=O`, the Potency result was “inactive”. As to `C=C(C)[C@H]1Cc2c(ccc3c2O[C@@H]2COc4cc(OC)c(OC)cc4[C@@H]2C3=O)O1`, the Potency entry was “inactive”. Under `N#CC(C#N)=Cc1ccc(O)c(O)c1` stands “inactive”; under `COc1ccccc1N1CCNCC1`, “inactive”. With `O=c1[nH]c2ccccc2n1CCCN1CCC(n2c(=O)[nH]c3cc(Cl)ccc32)CC1` the entry was “inactive”.

As to `O=c1[nH]c2ccccc2n1C1CCN(CCCC(c2ccc(F)cc2)c2ccc(F)cc2)CC1`, the Potency entry was “inactive”. For the compound `Cc1ccc(S(=O)(=O)N[C@@H](CCCCN)C(=O)CCl)cc1`, the Potency is 3.01 µM (active). For `c1ccc(C2CC2)c(OCC2=NCCN2)c1`, the Potency result is “inactive”. Under `CC(CCc1ccccc1)NC(C)C(O)c1ccc(O)cc1` (centres undefined) stands “inactive”; under `CNCCC(Oc1ccc(C(F)(F)F)cc1)c1ccccc1` (centres undefined), “inactive”; under `C[C@]12CCC(=O)C(O)=C1CC[C@@H]1[C@@H]2CC[C@]2(C)C(=O)CC[C@@H]12`, “inactive”. Turning to `COC[C@H]1OC(=O)c2coc3c2[C@@]1(C)C1=C(C3=O)C2CCC(=O)[C@@]2(C)C[C@H]1OC(C)=O` (some centres undefined), the Potency result was “inactive”. Consider `Cc1cc2c(C(C)C)c(O)c(O)c(C=O)c2c(O)c1-c1c(C)cc2c(C(C)C)c(O)c(O)c(C=O)c2c1O`, for which the Potency is 19 µM (active). Under `NCC1(CC(=O)O)CCCCC1` stands “inactive”; under `CC[C@@H](CO)NC(=O)[C@@H]1C=C2c3cccc4[nH]cc(c34)C[C@H]2N(C)C1`, “inactive”; under `C[C@@H]1O[C@@H](O[C@H]2C[C@@H](O)[C@]3(CO)[C@H]4[C@H](O)C[C@]5(C)[C@@H](C6=CC(=O)OC6)CC[C@]5(O)[C@@H]4CC[C@]3(O)C2)[C@H](O)[C@H](O)[C@H]1O`, “inactive”.
